{"source": "PubChem BioAssay (NCATS)", "note": "Records with an inconclusive call do not appear. Values without a mark were called inactive. The call rests on the fitted dose curve; in most records, active means well fitted inhibition curve with a large enough effect; inconclusive means small, poorly fitted or top-dose-only effect; inactive means no such curve, though single readings can be large or run the other way. On the % scale 0 is the no-effect control and ±100 the full control effect."}
{"target": "Thioredoxin reductase 1, cytoplasmic (Rattus norvegicus) (UniProt O89049)", "sequence (O89049 whole entry, looked up)": "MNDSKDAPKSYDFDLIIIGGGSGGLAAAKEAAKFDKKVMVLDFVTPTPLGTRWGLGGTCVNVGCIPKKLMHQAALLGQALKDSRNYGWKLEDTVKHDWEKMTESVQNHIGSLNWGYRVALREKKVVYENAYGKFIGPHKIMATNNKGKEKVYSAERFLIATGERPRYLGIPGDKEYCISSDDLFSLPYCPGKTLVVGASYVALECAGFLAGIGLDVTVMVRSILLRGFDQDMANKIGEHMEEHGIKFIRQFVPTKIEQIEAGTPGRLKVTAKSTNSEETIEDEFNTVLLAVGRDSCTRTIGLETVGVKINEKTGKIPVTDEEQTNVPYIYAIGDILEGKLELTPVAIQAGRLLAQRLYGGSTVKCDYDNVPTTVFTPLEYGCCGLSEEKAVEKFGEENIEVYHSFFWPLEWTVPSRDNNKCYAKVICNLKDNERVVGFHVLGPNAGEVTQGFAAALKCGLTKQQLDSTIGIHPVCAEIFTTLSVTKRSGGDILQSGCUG", "test": "qHTS Assay for Inhibitors of Mammalian Selenoprotein Thioredoxin Reductase 1 (TrxR1) (AID 488773);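 further: drop in NADPH fluorescence over an 8 min run after selenite addition; nearly all actives have a fitted effect of over 40% in size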", "conditions": "purified TrxR1 enzyme activity; Potency: inhibition; series mostly up to 57.1 µM; activity change, negative = inhibition: at the top concentration", "how_it_was_run": "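Inhibition is scored from the loss of NADPH fluorescence between first and last reads of an 8-min kinetic run. Selenite (400 uM) was the substrate, added after 15 min compound preincubation at room temperature.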", "units": {"activity change, negative = inhibition": "%"}}
{"smiles": "CC(C)[N+](C)(CCOC(=O)C1c2ccccc2Oc2ccccc21)C(C)C", "activity change, negative = inhibition": -12.3}
{"smiles": "CC1=NS(=O)(=O)c2cc(Cl)ccc2N1", "activity change, negative = inhibition": 0.283}
{"smiles": "NC1=NCC2c3ccccc3Cc3ccccc3N12", "note": "(stereo not given)", "activity change, negative = inhibition": -2.02}
{"smiles": "O=C(O)CN(CCOCCOCCN(CC(=O)O)CC(=O)O)CC(=O)O", "activity change, negative = inhibition": 6.75}
{"smiles": "CCO/C([O-])=N/c1c[n+](N2CCOCC2)no1", "activity change, negative = inhibition": -2.81}
{"smiles": "CNCCC(Oc1ccccc1OC)c1ccccc1", "note": "(stereo not given)", "activity change, negative = inhibition": -7.14}
{"smiles": "C[N+](C)(C)CCOC(=O)CCC(=O)OCC[N+](C)(C)C", "activity change, negative = inhibition": 3.29}
{"smiles": "CCN(CC)CCCN(c1ccccc1)C1Cc2ccccc2C1", "activity change, negative = inhibition": 7.42}
{"smiles": "CCCN(CCC)CCc1cccc2c1CC(=O)N2", "activity change, negative = inhibition": 3.94}
{"smiles": "C[C@@H](O)[C@H]1C(=O)N2C(C(=O)O)=C(SCCN=CN)C[C@H]12", "activity change, negative = inhibition": -12.8}
{"smiles": "CCN1CCC[C@H]1CNC(=O)c1c(O)c(Cl)cc(Cl)c1OC", "activity change, negative = inhibition": -3.38}
{"smiles": "CC(C)COCC(CN(Cc1ccccc1)c1ccccc1)N1CCCC1", "note": "(stereo not given)", "activity change, negative = inhibition": -9.06}
{"smiles": "CC(C)(Oc1ccc(CCNC(=O)c2ccc(Cl)cc2)cc1)C(=O)O", "activity change, negative = inhibition": -7}
{"smiles": "CN1C(=O)CC[C@H]1c1cccnc1", "activity change, negative = inhibition": -9.56}
{"smiles": "Cc1nc2ccccn2c(=O)c1CCN1CCC(C(=O)c2ccc(F)cc2)CC1", "activity change, negative = inhibition": 0.245}
{"smiles": "NC(=O)c1cn(Cc2c(F)cccc2F)nn1", "activity change, negative = inhibition": 15.5}
{"smiles": "CCCCCCCC/C=C\\CCCCCCCC(=O)NCc1ccc(O)c(OC)c1", "activity change, negative = inhibition": -0.287}
{"smiles": "CN(C(=O)CCCOc1ccc2[nH]c(=O)ccc2c1)C1CCCCC1", "activity change, negative = inhibition": -5.21}
{"smiles": "CSc1ccc(C(=O)c2[nH]c(=O)[nH]c2C)cc1", "activity change, negative = inhibition": -9.77}
{"smiles": "C[C@]12CC[C@@H]3c4ccc(O)cc4C[C@@H](CCCCCCCCCS(=O)CCCC(F)(F)C(F)(F)F)[C@H]3[C@@H]1CC[C@@H]2O", "note": "(stereo not given in full)", "activity change, negative = inhibition": -11}
{"smiles": "CC(=O)[C@@]1(O)CC[C@H]2[C@@H]3CCC4=CC(=O)CC[C@]4(C)[C@H]3CC[C@@]21C", "activity change, negative = inhibition": -1.23}
{"smiles": "CCCCCN(CCCCC)C(=O)C(CCC(=O)O)NC(=O)c1ccc(Cl)c(Cl)c1", "note": "(stereo not given)", "activity change, negative = inhibition": -1.54}
{"smiles": "O=C(CCNNC(=O)c1ccncc1)NCc1ccccc1", "activity change, negative = inhibition": -0.698}
{"smiles": "COCCc1ccc(OCC(O)CNC(C)C)cc1", "note": "(stereo not given)", "activity change, negative = inhibition": -4.89}
{"smiles": "c1ccc2c(c1)CCCC2C1=NCCN1", "note": "(stereo not given)", "activity change, negative = inhibition": -18.9}
{"smiles": "Cc1cccc(C)c1NC(=O)C(C)N", "note": "(stereo not given)", "activity change, negative = inhibition": -20.9}
{"smiles": "OC(CCN1CCCCC1)(c1ccccc1)C1CCCCC1", "note": "(stereo not given)", "activity change, negative = inhibition": -17.8}
{"smiles": "CCn1ccnc1CC1COc2ccccc2O1", "note": "(stereo not given)", "activity change, negative = inhibition": -0.544}
{"smiles": "CCCN(CCC)C(=O)C(CCC(=O)O)NC(=O)c1ccccc1", "note": "(stereo not given)", "activity change, negative = inhibition": -6.98}
{"smiles": "Cc1ccc(S(=O)(=O)NC(=O)NN2CCCCCC2)cc1", "activity change, negative = inhibition": -12.3}
{"smiles": "CCCOc1ccccc1-c1nc2n[nH]nc2c(=O)[nH]1", "activity change, negative = inhibition": -1.27}
{"smiles": "NC(=O)c1ncn([C@@H]2O[C@H](CO)[C@@H](O)[C@H]2O)c1O", "activity change, negative = inhibition": 1.03}
{"smiles": "CCc1cccc(N(C)C(N)=Nc2cccc3ccccc23)c1", "activity change, negative = inhibition": 6.66}
{"smiles": "C[n+]1cc2c3c(ccc2c2ccc4cc5c(cc4c21)OCO5)OCO3", "activity change, negative = inhibition": -21.7}
{"smiles": "Cc1nc2sccn2c(=O)c1CCN1CCC(=C(c2ccc(F)cc2)c2ccc(F)cc2)CC1", "activity change, negative = inhibition": -6.64}
